# High-throughput results from PubChem BioAssay.
# In the library only some 3% were active in any assay of this set; here they are far more common.
# Mcl1 Bid PPI = disrupts binding of human Mcl-1 to Bid peptide | TR-FRET Mcl-1/Bid-Dy647 peptide binding, 1536-well | inhibition, % at 21.7 µM | 220,000 compounds, 0.97% hits;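 active means compounds that cut the binding signal by more than half at the single screening dose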;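 further: His-tagged Mcl-1 with europium anti-His antibody binding Bid BH3 peptide; 0% = Mcl-1 plus peptide wells and 100% = peptide-only wells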
# Target sequence (Q07820 whole entry, looked up): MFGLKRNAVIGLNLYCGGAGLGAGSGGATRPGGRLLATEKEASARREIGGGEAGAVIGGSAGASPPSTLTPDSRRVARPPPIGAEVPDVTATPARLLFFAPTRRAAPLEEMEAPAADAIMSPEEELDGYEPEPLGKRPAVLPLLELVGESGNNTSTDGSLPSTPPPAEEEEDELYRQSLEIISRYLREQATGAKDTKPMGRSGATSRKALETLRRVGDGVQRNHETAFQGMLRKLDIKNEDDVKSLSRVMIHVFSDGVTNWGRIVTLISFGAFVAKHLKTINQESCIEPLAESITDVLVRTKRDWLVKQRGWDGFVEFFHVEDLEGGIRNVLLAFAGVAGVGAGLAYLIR
# 14-3-3 Bad inh = disrupts binding of bovine 14-3-3 zeta to phospho-Bad peptide; TR-FRET 14-3-3zeta/Dy647-pBad peptide displacement, 1 h; inhibition, % at 21.7 µM; 220,000 compounds, 0.71% hits; AID 781;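 active means inhibition above about 70%, limit read from the data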;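 further: 0% = full 14-3-3 plus peptide FRET controls and 100% = background without 14-3-3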
# Target sequence (P63103 whole entry, looked up): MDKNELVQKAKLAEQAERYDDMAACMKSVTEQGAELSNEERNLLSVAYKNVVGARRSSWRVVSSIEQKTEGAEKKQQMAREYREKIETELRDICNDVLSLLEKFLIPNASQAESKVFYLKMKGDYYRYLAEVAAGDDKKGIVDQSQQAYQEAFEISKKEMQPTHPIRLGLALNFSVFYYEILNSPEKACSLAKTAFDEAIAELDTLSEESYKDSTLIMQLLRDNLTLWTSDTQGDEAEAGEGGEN
# Mcl1 Noxa PPI = Mcl-1/Noxa interaction inhibition | inhibition, % at 21.7 µM | TR-FRET Mcl-1/Noxa peptide binding, 2 h | 220,000 compounds, 1.5% hits | Q07820 | AID 1022;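 active means compounds that cut the protein-peptide binding signal by more than 50% relative to plate controls in a single-dose test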;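 further: His-tagged Mcl-1 with rhodamine Noxa BH3 peptide and terbium anti-His antibody; 0% = Mcl-1 plus Noxa peptide wells and 100% = peptide-only wells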
# Bim-Mcl-1 = disrupts Bim peptide binding to human Mcl-1; Q07820; Bead-based flow cytometry, Bim peptide-Mcl-1 binding; 190,000 compounds, 0.1% hits; inhibition, % at 10 µM; in the data active means inhibition above about 40%;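 further: 0% = no compound tracer wells and 100% = peptide blocker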
# Arbovirus anti = antivirals against arbovirus infection | arbovirus infection cell-based antiviral screen | inhibition, % at 10 µM | 200,000 compounds, 0.37% hits; in the data active means inhibition above about 30%
# Active calls of the source: *; x = not tested or not shown.
SMILES,Mcl1 Bid PPI,14-3-3 Bad inh,Mcl1 Noxa PPI,Bim-Mcl-1,Arbovirus anti
O=C(c1cccc(F)c1)N1CCCN(C(=O)c2cccc(F)c2)CC1,-19.0,2.0,-1.4,0.0,6.7
Cc1c(/C(O)=C2/C(=O)C(=O)N(Cc3cccnc3)C2c2ccccn2)cnn1-c1ccccc1 (centres undefined),-29.2,-2.7,25.1,-3.0,-2.1
NC(=O)C1CC(=O)N(c2ccc(OCc3c(Cl)cccc3Cl)cc2)C1 (centres undefined),-11.4,4.2,15.7,0.0,0.3
CC(NC(=O)C1CCCN1S(=O)(=O)c1ccc2c(c1)n(C)c(=O)c(=O)n2C)c1ccccc1 (centres undefined),-21.4,2.8,-29.0,x,x
CN(C)CCCCOc1ccccc1F,29.9,10.6,26.0,-2.0,5.7
Cc1ccccc1NC(=O)CSc1ccsc1[N+](=O)[O-],-60.8,18.0,71.3*,-5.0,-0.3
O=C(CN1C(=O)C2C3CC(C(Br)C3Br)C2C1=O)N1CCN(Cc2ccccc2)CC1 (centres undefined),-27.3,-0.9,-2.6,x,x
COc1cc(CN2CCC(C(=O)N3CCN(c4ccccc4F)CC3)CC2)cc(OC)c1O,51.5*,54.2,29.4,0.0,0.7
O=C1CN(C(=O)COC(=O)CNS(=O)(=O)/C=C/c2ccccc2)c2ccccc2N1,58.4*,21.1,7.9,-4.0,-0.9
OCCNc1nc(N2CCN(Cc3ccccc3)CC2)nc2ccccc12,22.4,80.3*,46.2,4.0,-16.8
CC(C)C(=O)c1cn(CC(=O)NCc2ccco2)c2ccccc12,-6.9,-0.2,-3.1,-1.0,3.1
Cc1ccc2c(COC(=O)CC3Sc4ccccc4NC3=O)cc(=O)oc2c1C (centres undefined),-5.9,-4.6,10.8,-7.0,-20.6
Cc1ccc(C(=O)O)cc1-c1ccc(C=C2C(=O)c3ccccc3C2=O)o1,-54.6,25.3,56.8*,2.0,-0.7
Cc1nnc(Sc2c(N)n(C)c(=O)[nH]c2=O)s1,100.0*,-14.8,18.5,-1.0,1.0
COc1cc(CN2CCN(c3ccccc3F)CC2)cc(OC)c1O,43.8,30.3,23.1,-3.0,3.1
CN(CCOc1ccc(NS(C)(=O)=O)cc1)CCc1ccc(NS(C)(=O)=O)cc1,84.3*,-0.4,1.1,1.0,2.9
O=C(O)c1cc(-c2ccc(/C=N/Nc3ccc([N+](=O)[O-])cn3)o2)ccc1Cl,-19.5,-14.0,16.3,1.0,31.3*
CN(C)c1ccnc(-n2cccc2/C=N/OCc2cccc(F)c2)c1C#N,-17.8,79.8*,-18.3,1.0,7.1
O=C(O)Cc1cc(I)c(Oc2ccc(O)c(I)c2)c(I)c1,35.1,3.3,22.0,-4.0,52.3*
CC1=NOC(=O)/C1=C\c1ccc(-c2ccc(Br)cc2)o1,40.4,26.0,65.8*,-3.0,-22.2
COc1ccc(N/C(=C(/C(Cl)=C(Cl)Cl)[N+](=O)[O-])n2nnc3ccccc32)cc1OC,74.6*,23.9,35.6,2.0,-0.2
COC(=O)c1cc(=O)n(Cc2ccc(F)cc2)c(=Nc2ccccc2)s1,-21.4,1.1,52.1*,x,x
CCOC(=O)C1CCN(c2nc(N)c3c(N)nc(SCC(=O)O)cc3c2C#N)CC1,-30.4,22.6,77.2*,x,x
COc1ccccc1Nc1nc(N)nc(CSC(=S)N2CCCCC2)n1,-85.8,-2.6,7.8,x,x
COc1cccc(C(=O)Nc2nc(SCc3ccc(Cl)cc3)n[nH]2)c1,-3.5,2.5,3.0,x,x
SMILES,Mcl1 Bid PPI,14-3-3 Bad inh,Mcl1 Noxa PPI,Bim-Mcl-1,Arbovirus anti
COc1ccc(CNc2ncnc3c2[nH]c2ccccc23)cc1,-6.3,-13.0,15.8,x,x
COc1ccc(/C=C2\CCCc3c2nc2ccccc2c3C(=O)OCC(=O)c2c(N)n(C)c(=O)n(C)c2=O)cc1,-2.9,-17.3,4.5,1.0,-23.6
COc1ccc(NC(=O)COC(=O)c2ccc(Cl)c(S(N)(=O)=O)c2)c([N+](=O)[O-])c1,-12.7,-4.7,53.4*,x,x
O=C(CCC(=O)OC(C(=O)c1ccccc1)c1ccccc1)Nc1ccccc1 (centres undefined),7.2,87.1*,-6.0,1.0,-1.5
CC(=O)c1cccc(NC(=O)C(=O)Nc2cccc3ccccc23)c1,-28.0,-2.4,-5.8,-6.0,-10.4
CCCC(C(=O)OCC)P(=O)(c1ccccc1)c1ccccc1 (centres undefined),-20.3,84.3*,-9.8,0.0,2.5
CC(C(=O)Nc1ccc2c(c1)OCCO2)N(C)Cc1c(F)cccc1Cl (centres undefined),-38.4,96.7*,5.1,1.0,-21.4
CNC(=S)Nc1sc2c(c1C(=O)OC)CCC2,-113.5,-4.0,75.0*,-2.0,3.7
CCOc1ccc(-n2c(SCC(=O)Nc3ccccc3C)n[nH]c2=O)cc1,65.0*,14.6,-6.2,-1.0,4.6
COc1ccc(C2c3ccc(O)cc3Oc3ncn4nc(-c5ccncc5)nc4c32)cc1OC (centres undefined),-18.1,2.3,3.5,x,x
CC(C)OP(=O)(OC(C)C)/C(C=O)=N\Nc1ccc([N+](=O)[O-])cc1,-24.9,-1.1,12.4,x,x
CCN(CCO)c1ncnc2c1sc1nc(C(C)C)c3c(c12)CC(C)(C)OC3,-3.3,-8.9,-26.6,-3.0,-3.4
C=CCNCCCOc1ccc(C(C)(C)c2ccccc2)cc1,52.4*,62.0,31.6,-2.0,-34.6
O=C(CN1CCN(Cc2ccccc2Cl)CC1)N/N=C/c1ccccn1,-18.5,-4.4,69.2*,x,x
COc1cccc(-n2c(SCc3cc(=O)oc4cc(O)c(O)cc34)nc3ccccc3c2=O)c1,-64.3,6.3,100.3*,-1.0,8.3
O=C1OC(c2ccccc2)/C(=C(/O)c2ccc(Cl)cc2)C1=O (centres undefined),-8.2,71.1*,26.2,-1.0,0.9
O=C(N=Nc1c(O)[nH]c2ccc([N+](=O)[O-])cc12)c1ccccc1Cl,-7.3,32.7,37.2,x,x
COc1cc(CN2CCN(C(=O)CC(C)C)CC2)cc(OC)c1OC,26.9,79.7*,12.6,-4.0,5.0
O=C1c2ccc3c4c(ccc(c24)C(=O)N1CCCCO)C(=O)N(CCCCO)C3=O,8.1,95.7*,25.6,0.0,-32.1
CCOC(=O)c1c(NC(=O)CSc2ccccc2C(=O)O)sc(C)c1C,-49.0,1.5,8.5,0.0,32.8*
Clc1ccc(-c2csc(N/N=C/c3cccnc3)n2)c(Cl)c1,42.4,5.6,58.4*,-3.0,5.2
CCc1nnc(NS(=O)(=O)c2ccc(NC(=O)OC)cc2)s1,4.3,-5.1,18.5,x,2.1
O=C(/C=C/c1ccc2c(c1)OCCCO2)c1ccc2ccccc2c1O,-0.6,-3.2,16.3,0.0,31.6*
COc1cc(/C=N/N=C2/NC(=O)C(CC(=O)O)S2)ccc1OCc1ccc(Cl)cc1 (centres undefined),-27.7,2.8,13.5,-5.0,-4.2
O=C(COc1ncnc2scc(-c3ccc(Cl)cc3)c12)NCc1ccco1,-46.6,-13.5,4.3,2.0,-5.4
COc1ccc(C(=O)n2nnc3ccccc32)cc1OC,2.5,6.8,16.9,-9.0,4.3
CCOc1ncccc1C(=O)N1CCN(c2cccc(C)c2C)CC1,-13.8,87.6*,7.4,-3.0,-14.6
O=C(Oc1ccc([N+](=O)[O-])cc1)c1cccnc1,-4.1,-29.2,1.5,7.0,-7.0
Cn1cnnc1SCC(=O)Nc1ncc(C(F)(F)F)cc1Cl,-27.6,23.9,8.6,0.0,9.8
